High-throughput results from PubChem BioAssay.
This is a sample that favours compounds with a hit; in the whole collection about 21% have one here.
Cycloheximide cs: affects cycloheximide protein synthesis inhibition readout, counter-screen | cell reporter, cycloheximide protein synthesis inhibition counterscreen | max response, % | 300,000 tested, 12% active | AID 2314; in the data active means max response mostly above about 13%, no sharp cut-off; inactive means mostly below about 14%; further: read at 38.3 µM for the half of the compounds with a filed dose; 0% is about no effect
Pf growth 48h: inhibits P. falciparum growth in the first generation, 48 h. P. falciparum luciferase growth in erythrocytes, 48 h. 310,000 tested, 5.9% active. Potency, µM (doses to about 28.7 µM), for inactives: top-dose activity change, negative = inhibition, usual class: inhibitors; further: potency means the concentration at half of the fitted maximal effect; on the % scale 0 is the no-effect control and ±100 the full control effect
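Luciferase-expressing parasites in RBCs, 2% Hct / 0.1% parasitemia final; RPMI 1640 + 0.5% Albumax; 37 C, 5% CO2, one generation; luminescence read-out, lower signal = inhibition.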
NS1 function inh: blocks influenza NS1 protein function. 270,000 tested, 0.4% active. AID 2326. Potency, µM (doses to about 46.1 µM), inactives show at the top dose activity, positive = more growth; calls by dose curve; further: potency means the concentration at half of the fitted maximal effect; actives are rising curves; nearly all actives have a fitted effect of over 50% in size
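A cell-based growth assay was used: compounds that relieve NS1-induced slow growth of budding yeast raise OD600. Assay medium was yeast nitrogen base with ammonium sulphate and -URA supplement, pH 6.0, with 2% galactose.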
Sm TGR inh: S. mansoni TGR enzyme inhibition | AID 485364 | Q962Y6 | 360,000 tested, 3% active | Potency, µM (top dose mostly 114 µM), without a hit: at the highest dose activity change, negative = inhibition, most hits filed as inhibitors | purified TGR, DTNB reduction, TNB absorbance 405 nm; further: potency means the concentration at half of the fitted maximal effect; on the % scale 0 is the no-effect control and ±100 the full control effect; nearly all actives have a fitted effect of over 60% in size
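First, TGR (20 nM dispensed) and NADPH were mixed with compound. Second, a 15 min room-temperature incubation followed. Third, further NADPH and then DTNB were added to start the reaction. Finally, TNB absorbance was monitored kinetically.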
Shiga inhibitor: blocks Shiga toxin action in Vero cells. Vero cells, Shiga toxin protein synthesis inhibition reporter. inhibition, % at 38.7 µM. 290,000 tested, 9.2% active. AID 2315; in the data active means inhibition mostly above about 28%, no sharp cut-off; inactive means mostly below about 43%; further: 0% is about no effect
Pf growth 96h: inhibits malaria parasite growth, 96 h; AID 504834; Potency, µM (highest dose often 28.7 µM), for the others: at the top dose activity change, negative = inhibition, actives largely listed as inhibitors; P. falciparum luciferase reporter growth, 96 h; 320,000 tested, 6.9% active; further: potency means the concentration at half of the fitted maximal effect; on the % scale 0 is the no-effect control and ±100 the full control effect
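Erythrocytes infected with luciferase-expressing P. falciparum were dispensed at 2% hematocrit and 0.05% parasitemia (final), then incubated with compounds 96 hours at 37 C in 5% CO2. Luminescence after detection reagent addition reported growth.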
An asterisk follows results filed as active; i = inactive; u = inconclusive; x = no result shown; + = active, no number. Unless noted, the call rests on the fitted dose curve; in most records, active means well fitted curve in the direction sought with a large enough effect; inconclusive means small, poorly fitted or top-dose-only effect, or another doubt; inactive means no such curve, though single readings can be large; an effect the other way counts as inactive or inconclusive.

SMILES	Cycloheximide cs	Pf growth 48h	NS1 function inh	Sm TGR inh	Shiga inhibitor	Pf growth 96h
CN(C)c1ccc(CN(C(=O)c2ccccc2Br)C2CCS(=O)(=O)C2)cc1 (stereo not drawn)	10.4*	-12.8%	-9.2%	-23.1%	34.8*	13.1µM*
Nc1nncn1C(=O)c1cccs1	-3.1	67.6%	-17.2%	-0.5%	5.4	x
CCc1ccc(-c2csc3ncn(CC(=O)NCc4ccco4)c(=O)c23)cc1	14.9*	u	u	-21.6%	30.1*	-12.7%
O=c1cc(O)c(-c2ccc(Cl)cc2)c(Cl)[nH]1	2.8	13.1µM*	15.1%	10.1%	14.5	0.0%
Cc1cccc(-n2ncc3c(Nc4ccc(C)c(Cl)c4)ncnc32)c1	x	x	x	-7.8%	x	x
CC1CC(=O)C2=C(C1)Nc1ccccc1N=C2 (stereo not drawn)	-2.7	x	-5.2%	0.2%	-20.9	10.9%
CCOc1ccc(/C=C/c2c([N+](=O)[O-])c(=O)n(C)c(=O)n2C)cc1	-1.0	u	0.2%	1.4%	-13.9	1.0%
COc1ccc(NC(=S)NC(C)Cc2cccs2)cc1 (stereo not drawn)	28.7*	45.5%	x	-2.7%	67.6*	-12.8%
O=C1c2ccccc2C(=O)N1CC(O)COc1ccc(Br)cc1 (stereo not drawn)	12.7*	97.7%	-8.3%	-24.0%	89.8	u
COCCN1C(=O)c2ccccc2C(C(=O)N2CCN(c3ccccc3)CC2)C1c1ccc(F)cc1 (stereo not drawn)	-4.4	u	-6.2%	-4.4%	-6.8	x
CCOc1cc(OCC)cc(C(=O)Nc2cccc(-c3nc4ccccc4[nH]3)c2)c1	x	x	x	-4.6%	x	x
Cc1ccc(-n2nc3c(=O)n(CCCC(=O)NCCN4CCN(C)CC4)nc(C)c3c2C)cc1	-2.5	u	5.1%	-0.5%	-3.3	11.7µM*
O=C(Nc1c(F)cc(F)cc1Br)c1cc(-c2ccccc2)on1	15.9*	50.6%	8.7%	-22.1%	x	0.8%
CC1(C)Cc2ccccc2-c2nnc(-c3cccnc3)n21	-5.0	2.33µM*	-2.3%	8.1%	-19.3	x
Cc1nnc(SCC(=O)Nc2cc(C(F)(F)F)ccc2N2CCOCC2)o1	0.7	-6.9%	-3.0%	-5.4%	-8.2	x
CC(/C=C/c1ccco1)=N/NC(=O)c1ccccc1Cl	25.6*	20.5%	-2.0%	22.4µM*	24.1	0.0%
Cc1ccc2oc(C(=O)N(Cc3ccncc3)CC3CCCO3)c(C)c2c1 (stereo not drawn)	35.5*	u	-21.8%	-3.5%	54.1*	24.7%
COc1cc2c(cc1OC)-c1cc(OCc3ccccc3Cl)nc(=O)n1CC2	-2.4	x	10.4%	4.6%	15.4	u
Cc1cccc(NC(=O)Cn2nnc(-c3nc(-c4ccncc4)no3)c2N)c1	x	x	x	-2.1%	x	x
O=C(NCCc1ccc(F)cc1)c1coc(=O)c(Br)c1	13.6	10.0%	1.1%	-14.4%	31.6	37.2%
O=C(Nc1ccc(Br)cn1)c1coc(=O)c(Br)c1	44.8*	7.9%	5.3%	-32.2%	49.2*	6.3%
Cc1ccc(Nc2nc(C(=O)N3CCC(C(=O)NCCN4CCOCC4)CC3)cs2)cc1	13.0	u	-2.5%	-11.3%	24.1	4.65µM*
CCn1c(CNC(=O)c2ccc(OC)cc2)nnc1SCC(=O)Nc1cccc(C)c1	x	x	x	-7.7%	x	x
CCOC(=O)c1csc(NC(=O)CN2CCN(C)CC2)n1	-1.7	-0.8%	1.3%	5.3%	5.3	-6.0%
CCOC(=O)c1ccc(NC(=O)C23CCC(C)(C(=O)O2)C3(C)C)cc1 (stereo not drawn)	49.8*	43.8%	-1.0%	6.0%	65.1*	17.9%
SMILES	Cycloheximide cs	Pf growth 48h	NS1 function inh	Sm TGR inh	Shiga inhibitor	Pf growth 96h
CCc1cccc(C)c1NC(=O)Cn1nc(C)c2nn(-c3ccc(Cl)cc3)c(C)c2c1=O	x	x	x	0.7%	x	x
Oc1ccc(/C=N/NC(=S)NCC2CCCO2)cc1 (stereo not drawn)	1.0	x	25.3%	-14.3%	-6.2	21.5%
O=C(CN1CCN(C2CCCCC2)CC1)c1ccc2cc[nH]c2c1	-3.0	x	-56.0%	31.6µM*	-1.9	4.65µM*
Cc1ccc(-n2nc(CN3CCOCC3)c(-c3ccccc3)c2N)cc1Cl	4.7	-23.0%	6.4%	4.6%	-13.6	u
C=CCn1c(SCC(=O)Nc2ccccc2)nc2scc(-c3cccs3)c2c1=O	-0.8	x	-4.9%	-25.7%	2.5	-11.4%
CCOC(=O)C1CCCN(C(=O)/C=C/c2ccc(Cl)cc2)C1 (stereo not drawn)	-1.2	4.9%	-9.2%	-3.0%	1.2	-11.5%
CCc1cc(C=NC2CCCCC2)c(O)s1	66.5*	9.3%	-2.8%	-16.1%	118.6*	u
CCOC(=O)COc1ccc2c3c(c(=O)oc2c1C)CCC3	14.8*	15.3%	-6.8%	3.2%	26.6	20.3%
CCOC(=O)N1CCC(NC(=O)c2cc(COc3ccccc3SC)on2)CC1	26.6*	-12.5%	-2.6%	-1.2%	34.6	u
Cc1ccccc1CC(=O)Nc1cc(C(C)(C)C)on1	9.7*	19.4%	-4.0%	-24.1%	11.9	u
COc1ccc(NC(=O)CCCN2C(=O)/C(=C\c3ccco3)SC2=S)cc1	-3.0	8.0%	23.4%	-8.0%	10.3	5.22µM*
CCc1ccc(NC(=S)N(CCCN2CCOCC2)Cc2ccccn2)cc1	39.2*	16.3%	7.8%	-6.9%	31.4*	-5.0%
N#CCCCSc1nnc(CSc2nc3ccccc3s2)n1-c1ccccc1	9.5	u	-13.2%	-0.1%	-2.6	x
CN(C)c1ccc(/C=N/NC(=O)CCCCCNC(=O)c2ccccc2)cc1	55.5*	15.1%	-10.5%	3.4%	59.9*	u
Cc1cccc(N2CCN(C(=O)c3cccc(-n4c(C)nc5cccnc54)c3)CC2C)c1 (stereo not drawn)	x	x	x	3.1%	x	x
COc1ccc(OC)c(CNC(=O)C2CCN(S(=O)(=O)N3CCC(C)CC3)CC2)c1	-1.1	1.4%	-10.5%	-8.7%	2.6	11.7µM*
O=C(Nc1cccc(F)c1)c1ccc2c(c1)OCO2	58.6*	187.8%	-19.4%	3.8%	68.7*	-8.7%
O=C(Nc1ccc(Cl)cc1)C1CC2CCCC(C1)C2=O (stereo not drawn)	-1.7	-10.2%	-3.6%	-6.8%	-5.7	-20.4%
CN1/C(=C\C(=O)c2cccc([N+](=O)[O-])c2)Sc2ccccc21	38.4*	225.7%	-13.4%	-5.0%	97.1*	160.6%
Cc1nc2c(C)cccc2cc1C(=O)N/N=C/c1cccc([N+](=O)[O-])c1	-2.7	-3.6%	12.6%	2.7%	-4.4	35.7%
